# Measured values from PubChem BioAssay (NCATS).
# Records with an inconclusive call do not appear. Entries that show only a call come without a potency. Values without a mark were called inactive. Active and inactive are the calls of the source. The call rests on the fitted dose curve; in most records, active means well fitted curve in the direction sought with a large enough effect; inconclusive means small, poorly fitted or top-dose-only effect, or another doubt; inactive means no such curve, though single readings can be large; an effect the other way counts as inactive or inconclusive.
# Target: Rap guanine nucleotide exchange factor 4 (Homo sapiens) (UniProt Q8WZA2)
# Assay: Confirmatory qHTS for agonist of cAMP-regulated guanine nucleotide exchange factor 4 (EPAC2) (AID 1645884);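 further: nucleotide exchange releases bodipy-GDP from Rap1 and this lowers its fluorescence; nearly all actives have a fitted effect of over 65% in size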
# Settings: EPAC2 GEF activity, Rap1B-BODIPY-GDP fluorescence; series mostly up to 154 µM
# Sequence of Rap guanine nucleotide exchange factor 4 (Homo sapiens) (Q8WZA2 whole entry, looked up): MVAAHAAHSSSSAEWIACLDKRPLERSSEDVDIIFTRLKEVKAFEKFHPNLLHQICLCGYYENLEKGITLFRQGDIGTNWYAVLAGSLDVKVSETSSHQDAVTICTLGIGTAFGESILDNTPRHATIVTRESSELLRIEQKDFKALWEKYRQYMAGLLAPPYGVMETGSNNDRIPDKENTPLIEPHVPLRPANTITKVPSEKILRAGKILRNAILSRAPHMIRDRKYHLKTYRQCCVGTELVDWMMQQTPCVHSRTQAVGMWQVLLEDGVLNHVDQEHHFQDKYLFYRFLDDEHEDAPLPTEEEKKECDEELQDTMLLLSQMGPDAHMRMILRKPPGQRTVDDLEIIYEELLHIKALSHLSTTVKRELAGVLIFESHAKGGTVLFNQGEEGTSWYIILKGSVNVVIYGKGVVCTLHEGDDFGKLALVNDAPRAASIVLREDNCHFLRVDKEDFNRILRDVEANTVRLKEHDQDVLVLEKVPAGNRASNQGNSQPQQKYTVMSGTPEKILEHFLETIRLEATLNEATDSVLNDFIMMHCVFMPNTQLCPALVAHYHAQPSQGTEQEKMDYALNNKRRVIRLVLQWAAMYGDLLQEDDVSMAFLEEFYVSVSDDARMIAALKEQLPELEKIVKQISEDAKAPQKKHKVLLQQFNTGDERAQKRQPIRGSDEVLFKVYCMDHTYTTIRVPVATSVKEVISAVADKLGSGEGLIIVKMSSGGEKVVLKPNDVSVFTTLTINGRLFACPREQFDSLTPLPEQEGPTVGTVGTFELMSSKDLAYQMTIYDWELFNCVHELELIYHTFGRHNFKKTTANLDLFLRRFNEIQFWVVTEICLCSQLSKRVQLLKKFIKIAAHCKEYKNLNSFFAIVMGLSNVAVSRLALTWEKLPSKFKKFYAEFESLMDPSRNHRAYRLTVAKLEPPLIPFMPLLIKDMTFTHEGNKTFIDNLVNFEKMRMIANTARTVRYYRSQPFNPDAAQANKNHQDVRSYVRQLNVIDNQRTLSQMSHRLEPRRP
SMILES,Potency,activation
COC1=C/C(=C/c2c(N)n3nc(-c4ccc(C)cc4)sc3nc2=O)C=CC1=O,inactive,–
Cc1ccc2oc(=O)c3cnn(CC(=O)NC4CCC(C)CC4)c3c2c1 (stereo not given),inactive,–
CC(=O)NC(c1ccc(Cl)cc1Cl)c1ccc2cccnc2c1O (stereo not given),inactive,–
CCOC(=O)c1c(C)[nH]c(C(=O)C(C)OC(=O)c2ccc(NC(=O)CC#N)cc2)c1C (stereo not given),inactive,–
CC(C)OP(=O)(OC(C)C)C1(NS(=O)(=O)c2ccc(Cl)cc2)C=C(Cl)C(=O)C(Cl)=C1,–,"-0.932% [at 17.1 µM, percent relative to cAMP agonist control]"
Cc1cc(Br)c2c(c1)[C@](O)(c1cn(C)c3ccccc13)C(=O)N2C,–,"1.9% [at 17.1 µM, percent relative to cAMP agonist control]"
Cc1ccc(C2CC(c3cccs3)=NN2C(=O)c2ccco2)o1 (stereo not given),–,"1.82% [at 17.1 µM, percent relative to cAMP agonist control]"
C[C@@H]1CCCCCCCCC(=O)OCCN1C(=O)OC(C)(C)C,inactive,–
Cc1ccccc1-c1ccc(CN2C(C(C)C)C(=O)N(Cc3cn(CCC4OCCO4)nn3)CCS2(=O)=O)cc1 (stereo not given),inactive,–
CCOC(=O)[C@H]1[C@H]2COc3ccc(C)cc3[C@@H]2N2C(=O)c3cc(F)c(F)cc3NC(=O)[C@@]12C,inactive,–
O=C(O)CSc1nnc(COc2cccc3ccccc23)n1Cc1ccccc1,inactive,–
O=c1oc2ccccc2n1Cc1ccccc1Cl,inactive,–
CCOC(=O)c1c(CC(C)C)csc1NC(=O)COC(=O)c1ccc(O)cc1,inactive,–
Fc1ccc2c(-c3cccc(C(F)(F)F)c3)c(-c3ccccc3)ncc2c1,inactive,–
O=C(O)c1cc(N/N=C/C=C/c2ccccc2)ccc1Cl,inactive,–
NS(=O)(=O)c1ccc(N/N=C/c2ccc(C(=O)O)cc2)c([N+](=O)[O-])c1,inactive,–
O=C(Nc1ccccc1C(=O)Nc1nnc(C(F)(F)F)s1)c1ccccc1Cl,inactive,–
COc1cccc(N2CCN(CC(=O)NC(=O)NCc3ccco3)CC2)c1,inactive,–
CC(=O)C1=C(O)C2(C)c3c(O)c(C)c(O)c(C(C)=O)c3OC2CC1=O (stereo not given),–,"-4.59% [at 17.1 µM, percent relative to cAMP agonist control]"
Fc1ccc2cnc(-c3ccccc3)c(-c3ccc(C(F)(F)F)cc3)c2c1,inactive,–

SMILES,Potency,activation
CCCCC[C@H](C)N1C[C@H](COCc2ccccc2)Oc2cc(N3CCC[C@H]3C(N)=O)ccc2S1(=O)=O,inactive,–
COc1cc2c(c(OC)c1OC)C(c1ccccc1C)CC(=O)O2 (stereo not given),inactive,–
O=C(COC(=O)c1c2c(nc3ccccc13)/C(=C\c1ccco1)CC2)NC1CCCC1,inactive,–
O=C(O)c1cc(NN=C2c3ccccc3-c3ccccc32)ccc1Cl,inactive,–
O=C(Nc1nc2ccccc2c(=O)s1)c1ccc(F)cc1Cl,inactive,–
CC(C)CNC(=O)C1(C)CCCCCN1Cc1ccccc1-c1ccccc1 (stereo not given),inactive,–
O=C(O)c1[nH]c2ccccc2c1C(c1cccc(O)c1)c1c(C(=O)O)[nH]c2ccccc12,inactive,–
Cn1c2ccccc2c2cc(/C=N/NC(=O)c3cc(O)cc(O)c3)ccc21,inactive,–
Cc1ccc(C2CC(c3cccs3)=NN2C(=O)CSc2nc(=O)n3cc(C)ccc3n2)cc1 (stereo not given),inactive,–
Cc1ccc2nc(-c3cccc(Br)c3)c(Cc3ccccn3)n2c1,inactive,–
Oc1ccc(-c2cn3c(n2)SCC3)cc1O,inactive,–
Cc1c(C(=O)N2CCCC2)oc2ccc(Br)cc12,inactive,–
CCc1cc(=O)oc2cc(C)cc(OCC(=O)N[C@@H](CSCc3ccccc3)C(=O)O)c12,inactive,–
COc1ccccc1/C=C/C=c1\sc2nc(=O)c(Cc3ccccc3)nn2c1=O,inactive,–
CCOC(=O)C1=C(C)NC(C)=C(C(=O)OCC)C1C(=O)OCC(=O)NCc1ccc(F)cc1,inactive,–
Cc1noc(C)c1COc1ccccc1C(=O)N(C)Cc1ccc(C(C)(C)C)cc1,inactive,–
COc1cc(/C=C2\SC(=S)N(NC(=O)c3ccc(O)c(OC)c3)C2=O)ccc1O,inactive,–
CCOc1cnc(-c2c(-c3ccccc3Cl)noc2C)o1,inactive,–
COC(=O)C1=CN(Cc2cccs2)C=C(C(=O)OC)C1c1cccc(Cl)c1,–,"2.31% [at 17.1 µM, percent relative to cAMP agonist control]"
O=C(Cc1ccc(Br)c2ccccc12)N/N=C/c1ccccn1,inactive,–

# Target: Rap guanine nucleotide exchange factor 3 (Homo sapiens) (UniProt O95398)
# Assay: Counterscreen qHTS for antagonist of cAMP-regulated guanine nucleotide exchange factor 3 (EPAC1) (AID 1645888);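 further: fluorescence loss as bound BODIPY-GDP is released from Rap1B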
# Settings: Rap1B-BODIPY-GDP nucleotide exchange, fluorescence; series mostly up to 154 µM
# Summary of the method: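 Measured: fluorescence of BODIPY-GDP bound to Rap1B, which falls as exchange proceeds. Conditions include 50 uM competing GDP, 5 and 30 min reads, and a later cAMP challenge for antagonist detection.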
# Sequence of Rap guanine nucleotide exchange factor 3 (Homo sapiens) (O95398 whole entry, looked up): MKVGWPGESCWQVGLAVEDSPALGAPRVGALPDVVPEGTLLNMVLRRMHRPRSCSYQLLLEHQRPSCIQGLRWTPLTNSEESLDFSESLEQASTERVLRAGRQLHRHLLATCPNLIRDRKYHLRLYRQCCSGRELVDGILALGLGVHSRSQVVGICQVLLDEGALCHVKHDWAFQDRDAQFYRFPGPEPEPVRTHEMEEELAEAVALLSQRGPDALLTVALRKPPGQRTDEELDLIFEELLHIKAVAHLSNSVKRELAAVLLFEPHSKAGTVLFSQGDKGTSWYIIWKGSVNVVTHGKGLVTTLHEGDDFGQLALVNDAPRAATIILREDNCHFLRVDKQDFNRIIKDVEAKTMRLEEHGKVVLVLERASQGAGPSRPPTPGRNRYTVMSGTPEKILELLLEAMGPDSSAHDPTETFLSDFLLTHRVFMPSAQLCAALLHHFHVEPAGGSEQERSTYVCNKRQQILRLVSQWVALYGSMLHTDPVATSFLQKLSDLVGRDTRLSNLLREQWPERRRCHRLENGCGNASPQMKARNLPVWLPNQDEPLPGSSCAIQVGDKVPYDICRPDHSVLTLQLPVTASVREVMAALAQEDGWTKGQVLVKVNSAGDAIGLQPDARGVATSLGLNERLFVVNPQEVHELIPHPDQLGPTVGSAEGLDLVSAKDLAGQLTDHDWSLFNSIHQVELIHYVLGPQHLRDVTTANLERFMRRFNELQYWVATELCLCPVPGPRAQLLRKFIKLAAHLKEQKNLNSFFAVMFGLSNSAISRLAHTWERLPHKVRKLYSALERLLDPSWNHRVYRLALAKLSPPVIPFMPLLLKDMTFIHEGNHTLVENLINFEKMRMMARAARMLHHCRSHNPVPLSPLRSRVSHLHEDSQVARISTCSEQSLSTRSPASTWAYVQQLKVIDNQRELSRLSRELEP
SMILES,Potency,"activity change, negative = inhibition"
COC1=C/C(=C/c2c(N)n3nc(-c4ccc(C)cc4)sc3nc2=O)C=CC1=O,inactive,–
Cc1ccc2oc(=O)c3cnn(CC(=O)NC4CCC(C)CC4)c3c2c1 (stereo not given),inactive,–
CC(=O)NC(c1ccc(Cl)cc1Cl)c1ccc2cccnc2c1O (stereo not given),inactive,–
CCOC(=O)c1c(C)[nH]c(C(=O)C(C)OC(=O)c2ccc(NC(=O)CC#N)cc2)c1C (stereo not given),inactive,–
CC(C)OP(=O)(OC(C)C)C1(NS(=O)(=O)c2ccc(Cl)cc2)C=C(Cl)C(=O)C(Cl)=C1,–,-5.74% [at 30.8 µM]
Cc1cc(Br)c2c(c1)[C@](O)(c1cn(C)c3ccccc13)C(=O)N2C,–,-15.6% [at 30.8 µM]
Cc1ccc(C2CC(c3cccs3)=NN2C(=O)c2ccco2)o1 (stereo not given),–,-15.2% [at 30.8 µM]
C[C@@H]1CCCCCCCCC(=O)OCCN1C(=O)OC(C)(C)C,inactive,–
Cc1ccccc1-c1ccc(CN2C(C(C)C)C(=O)N(Cc3cn(CCC4OCCO4)nn3)CCS2(=O)=O)cc1 (stereo not given),inactive,–
CCOC(=O)[C@H]1[C@H]2COc3ccc(C)cc3[C@@H]2N2C(=O)c3cc(F)c(F)cc3NC(=O)[C@@]12C,inactive,–
O=C(O)CSc1nnc(COc2cccc3ccccc23)n1Cc1ccccc1,inactive,–
O=c1oc2ccccc2n1Cc1ccccc1Cl,inactive,–
CCOC(=O)c1c(CC(C)C)csc1NC(=O)COC(=O)c1ccc(O)cc1,inactive,–
Fc1ccc2c(-c3cccc(C(F)(F)F)c3)c(-c3ccccc3)ncc2c1,inactive,–
O=C(O)c1cc(N/N=C/C=C/c2ccccc2)ccc1Cl,inactive,–
NS(=O)(=O)c1ccc(N/N=C/c2ccc(C(=O)O)cc2)c([N+](=O)[O-])c1,inactive,–
O=C(Nc1ccccc1C(=O)Nc1nnc(C(F)(F)F)s1)c1ccccc1Cl,inactive,–
COc1cccc(N2CCN(CC(=O)NC(=O)NCc3ccco3)CC2)c1,inactive,–
CC(=O)C1=C(O)C2(C)c3c(O)c(C)c(O)c(C(C)=O)c3OC2CC1=O (stereo not given),–,-6.21% [at 30.8 µM]
Fc1ccc2cnc(-c3ccccc3)c(-c3ccc(C(F)(F)F)cc3)c2c1,inactive,–

SMILES,Potency,"activity change, negative = inhibition"
CCCCC[C@H](C)N1C[C@H](COCc2ccccc2)Oc2cc(N3CCC[C@H]3C(N)=O)ccc2S1(=O)=O,inactive,–
COc1cc2c(c(OC)c1OC)C(c1ccccc1C)CC(=O)O2 (stereo not given),inactive,–
O=C(COC(=O)c1c2c(nc3ccccc13)/C(=C\c1ccco1)CC2)NC1CCCC1,inactive,–
O=C(O)c1cc(NN=C2c3ccccc3-c3ccccc32)ccc1Cl,inactive,–
O=C(Nc1nc2ccccc2c(=O)s1)c1ccc(F)cc1Cl,inactive,–
CC(C)CNC(=O)C1(C)CCCCCN1Cc1ccccc1-c1ccccc1 (stereo not given),inactive,–
O=C(O)c1[nH]c2ccccc2c1C(c1cccc(O)c1)c1c(C(=O)O)[nH]c2ccccc12,inactive,–
Cn1c2ccccc2c2cc(/C=N/NC(=O)c3cc(O)cc(O)c3)ccc21,inactive,–
Cc1ccc(C2CC(c3cccs3)=NN2C(=O)CSc2nc(=O)n3cc(C)ccc3n2)cc1 (stereo not given),inactive,–
Cc1ccc2nc(-c3cccc(Br)c3)c(Cc3ccccn3)n2c1,inactive,–
Oc1ccc(-c2cn3c(n2)SCC3)cc1O,inactive,–
Cc1c(C(=O)N2CCCC2)oc2ccc(Br)cc12,inactive,–
CCc1cc(=O)oc2cc(C)cc(OCC(=O)N[C@@H](CSCc3ccccc3)C(=O)O)c12,inactive,–
COc1ccccc1/C=C/C=c1\sc2nc(=O)c(Cc3ccccc3)nn2c1=O,inactive,–
CCOC(=O)C1=C(C)NC(C)=C(C(=O)OCC)C1C(=O)OCC(=O)NCc1ccc(F)cc1,inactive,–
Cc1noc(C)c1COc1ccccc1C(=O)N(C)Cc1ccc(C(C)(C)C)cc1,inactive,–
COc1cc(/C=C2\SC(=S)N(NC(=O)c3ccc(O)c(OC)c3)C2=O)ccc1O,inactive,–
CCOc1cnc(-c2c(-c3ccccc3Cl)noc2C)o1,inactive,–
COC(=O)C1=CN(Cc2cccs2)C=C(C(=O)OC)C1c1cccc(Cl)c1,–,-4.15% [at 30.8 µM]
O=C(Cc1ccc(Br)c2ccccc12)N/N=C/c1ccccn1,inactive,–
